Data as given in PMC7862700, “An all-to-all approach to the identification of sequence-specific readers for epigenetic DNA modifications on cytosine”.

What was measured:
Assay in all cases: DAPPL (digital affinity profiling via proximity ligation, sequencing); 10 mM Tris-HCl pH 7.5, 50 mM NaCl, 1 mM DTT, 4% glycerol, room temperature, 30 min; GST-TFs on glutathione beads, 16-mer random dsDNA library, 0.1% formaldehyde crosslink after washing; high values mean tight binding
Settings in all cases: protein: recombinant; tags: N-terminal GST; dsDNA, one strand shown
FLI1 = target: T1, FLI1 (Homo sapiens, UniProt Q01543 1-452)
T1 sequence: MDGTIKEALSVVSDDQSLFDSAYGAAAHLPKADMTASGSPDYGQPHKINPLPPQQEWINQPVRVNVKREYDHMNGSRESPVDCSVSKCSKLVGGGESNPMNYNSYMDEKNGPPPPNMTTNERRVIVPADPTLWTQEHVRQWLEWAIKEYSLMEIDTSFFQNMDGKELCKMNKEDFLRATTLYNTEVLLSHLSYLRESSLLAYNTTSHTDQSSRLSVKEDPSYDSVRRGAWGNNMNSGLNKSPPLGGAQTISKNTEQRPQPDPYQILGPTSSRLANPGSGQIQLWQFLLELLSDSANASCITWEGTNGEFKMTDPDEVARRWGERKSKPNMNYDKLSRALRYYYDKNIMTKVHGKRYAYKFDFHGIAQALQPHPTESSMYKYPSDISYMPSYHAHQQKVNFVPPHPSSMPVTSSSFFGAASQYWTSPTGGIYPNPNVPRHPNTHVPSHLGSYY
How it was run: (§1)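 Pools were built from human transcription factors expressed in yeast as GST fusions, captured on glutathione beads and DNA-barcoded, along with a tag-only sample. Incubation with 200 nmole of a 16-mer random double-stranded DNA library lasted 30 min at room temperature in Tris/NaCl/DTT/glycerol buffer, and was followed by washing, 0.1% formaldehyde crosslinking, proximity ligation, PCR amplification and Illumina NextSeq500 sequencing. Binding signal is the quotient of each hexamer's read frequency for a factor and its frequency for the tag-only sample.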

ELK1 = target: T2, ELK1 (Homo sapiens, UniProt P19419 1-428)
T2 sequence: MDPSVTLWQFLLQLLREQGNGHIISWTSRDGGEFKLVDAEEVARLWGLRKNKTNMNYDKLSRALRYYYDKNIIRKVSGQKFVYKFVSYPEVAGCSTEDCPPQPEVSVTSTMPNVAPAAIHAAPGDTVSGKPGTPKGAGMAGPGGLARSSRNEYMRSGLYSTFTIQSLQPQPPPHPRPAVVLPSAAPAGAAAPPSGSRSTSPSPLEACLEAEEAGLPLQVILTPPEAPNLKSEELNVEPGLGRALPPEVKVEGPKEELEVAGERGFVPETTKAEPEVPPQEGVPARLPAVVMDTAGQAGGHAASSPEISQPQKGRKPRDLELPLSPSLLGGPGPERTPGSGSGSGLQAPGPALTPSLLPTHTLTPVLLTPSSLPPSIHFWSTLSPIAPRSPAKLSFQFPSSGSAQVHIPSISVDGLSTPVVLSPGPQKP
How it was run: as §1

GABPA = target: T3, GABPA (Homo sapiens, UniProt Q06546 1-454)
T3 sequence: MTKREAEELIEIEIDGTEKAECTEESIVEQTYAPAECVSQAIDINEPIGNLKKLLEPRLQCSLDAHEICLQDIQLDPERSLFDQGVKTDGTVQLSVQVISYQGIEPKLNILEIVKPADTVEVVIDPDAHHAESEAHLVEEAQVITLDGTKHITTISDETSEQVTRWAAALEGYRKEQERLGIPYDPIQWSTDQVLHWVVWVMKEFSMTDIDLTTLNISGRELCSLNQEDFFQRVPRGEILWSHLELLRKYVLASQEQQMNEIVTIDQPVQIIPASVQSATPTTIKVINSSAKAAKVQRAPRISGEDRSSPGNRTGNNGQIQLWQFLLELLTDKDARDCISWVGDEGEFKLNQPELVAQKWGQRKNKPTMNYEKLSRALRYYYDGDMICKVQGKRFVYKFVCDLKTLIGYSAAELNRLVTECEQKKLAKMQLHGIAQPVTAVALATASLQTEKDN
How it was run: as §1

ERG = target: T4, ERG (Homo sapiens, UniProt P11308 1-479)
T4 sequence: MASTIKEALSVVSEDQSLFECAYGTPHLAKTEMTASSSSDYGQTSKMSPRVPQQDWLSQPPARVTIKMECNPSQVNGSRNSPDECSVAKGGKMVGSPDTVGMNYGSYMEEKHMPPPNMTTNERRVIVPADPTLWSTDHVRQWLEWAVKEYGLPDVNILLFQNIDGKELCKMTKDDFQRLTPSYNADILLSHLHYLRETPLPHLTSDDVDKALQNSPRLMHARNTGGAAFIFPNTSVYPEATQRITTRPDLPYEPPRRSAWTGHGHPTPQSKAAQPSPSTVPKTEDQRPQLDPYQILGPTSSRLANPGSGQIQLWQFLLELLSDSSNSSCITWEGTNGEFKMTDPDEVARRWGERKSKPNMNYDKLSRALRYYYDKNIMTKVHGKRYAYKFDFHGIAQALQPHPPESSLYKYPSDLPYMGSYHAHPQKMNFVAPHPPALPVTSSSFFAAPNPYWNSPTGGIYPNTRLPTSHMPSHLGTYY
How it was run: as §1

EHF = target: T5, EHF (Homo sapiens, UniProt Q9NZC4 1-300)
T5 sequence: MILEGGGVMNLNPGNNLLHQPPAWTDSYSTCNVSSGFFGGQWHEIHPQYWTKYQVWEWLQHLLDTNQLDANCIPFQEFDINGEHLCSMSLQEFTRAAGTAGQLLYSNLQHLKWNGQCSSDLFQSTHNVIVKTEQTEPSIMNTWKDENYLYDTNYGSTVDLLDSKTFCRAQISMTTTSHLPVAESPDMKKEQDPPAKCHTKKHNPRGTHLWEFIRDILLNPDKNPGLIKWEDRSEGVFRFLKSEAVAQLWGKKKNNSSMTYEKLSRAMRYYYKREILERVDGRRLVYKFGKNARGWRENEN
How it was run: as §1

SPI1 = SPI1 (Homo sapiens, UniProt P17947 1-270)
How it was run: as §1

SPIB = SPIB (Homo sapiens, UniProt Q01892 1-262)
Chain of SPIB (Q01892 whole entry): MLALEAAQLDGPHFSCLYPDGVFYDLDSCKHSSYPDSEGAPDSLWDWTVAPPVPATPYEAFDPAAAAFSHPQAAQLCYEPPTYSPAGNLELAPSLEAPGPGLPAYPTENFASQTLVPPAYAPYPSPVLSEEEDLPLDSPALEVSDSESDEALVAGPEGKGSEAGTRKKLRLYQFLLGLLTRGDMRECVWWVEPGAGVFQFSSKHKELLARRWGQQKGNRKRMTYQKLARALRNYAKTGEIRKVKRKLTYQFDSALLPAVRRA
How it was run: as §1

ELK3 = target: T6, ELK3 (Homo sapiens, UniProt P41970 1-407)
T6 sequence: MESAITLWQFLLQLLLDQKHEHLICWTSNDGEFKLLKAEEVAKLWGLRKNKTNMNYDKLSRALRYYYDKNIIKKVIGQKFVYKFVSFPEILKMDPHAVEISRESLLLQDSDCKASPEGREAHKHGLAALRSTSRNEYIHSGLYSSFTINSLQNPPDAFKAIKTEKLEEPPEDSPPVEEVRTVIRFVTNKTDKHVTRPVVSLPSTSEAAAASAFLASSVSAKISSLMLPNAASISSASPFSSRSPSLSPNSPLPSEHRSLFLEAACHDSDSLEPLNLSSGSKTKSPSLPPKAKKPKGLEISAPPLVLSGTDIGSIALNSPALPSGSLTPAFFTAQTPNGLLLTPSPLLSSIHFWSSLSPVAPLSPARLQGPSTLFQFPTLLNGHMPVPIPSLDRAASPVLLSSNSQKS
How it was run: as §1

ETV5 = ETV5 (Homo sapiens, UniProt P41161 1-510)
Chain of ETV5 (P41161 whole entry): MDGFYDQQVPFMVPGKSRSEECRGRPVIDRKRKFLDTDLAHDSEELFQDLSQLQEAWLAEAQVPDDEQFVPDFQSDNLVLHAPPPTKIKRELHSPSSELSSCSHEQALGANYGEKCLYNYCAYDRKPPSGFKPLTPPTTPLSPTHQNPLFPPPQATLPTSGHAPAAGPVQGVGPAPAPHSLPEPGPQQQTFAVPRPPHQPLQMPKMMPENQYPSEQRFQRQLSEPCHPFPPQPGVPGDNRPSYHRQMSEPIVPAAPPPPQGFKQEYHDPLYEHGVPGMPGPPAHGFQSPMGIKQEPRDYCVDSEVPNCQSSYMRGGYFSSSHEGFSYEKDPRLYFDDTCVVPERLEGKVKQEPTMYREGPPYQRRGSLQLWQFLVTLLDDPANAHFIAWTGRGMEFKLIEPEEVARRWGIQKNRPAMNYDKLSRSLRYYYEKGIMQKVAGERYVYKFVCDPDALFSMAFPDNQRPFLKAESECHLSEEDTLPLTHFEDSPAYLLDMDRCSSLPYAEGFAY
How it was run: as §1

ELF4 = ELF4 (Homo sapiens, UniProt Q99607 1-663)
Chain of ELF4 (Q99607 whole entry): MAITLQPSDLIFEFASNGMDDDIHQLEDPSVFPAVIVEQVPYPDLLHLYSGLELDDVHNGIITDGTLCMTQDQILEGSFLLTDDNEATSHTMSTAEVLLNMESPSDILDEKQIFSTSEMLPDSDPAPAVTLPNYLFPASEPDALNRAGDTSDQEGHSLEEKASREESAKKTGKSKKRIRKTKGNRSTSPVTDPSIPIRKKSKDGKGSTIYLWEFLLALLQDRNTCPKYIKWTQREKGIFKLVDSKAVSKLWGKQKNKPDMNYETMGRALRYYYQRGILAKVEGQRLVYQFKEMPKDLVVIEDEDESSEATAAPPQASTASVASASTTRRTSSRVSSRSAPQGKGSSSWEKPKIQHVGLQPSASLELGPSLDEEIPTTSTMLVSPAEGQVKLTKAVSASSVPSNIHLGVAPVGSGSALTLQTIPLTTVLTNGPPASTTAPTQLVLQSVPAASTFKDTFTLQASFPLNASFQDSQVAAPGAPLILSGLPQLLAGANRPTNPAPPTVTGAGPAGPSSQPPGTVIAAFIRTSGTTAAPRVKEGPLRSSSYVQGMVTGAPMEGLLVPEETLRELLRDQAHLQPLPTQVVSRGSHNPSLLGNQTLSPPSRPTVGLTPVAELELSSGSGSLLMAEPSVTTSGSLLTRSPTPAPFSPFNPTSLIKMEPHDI
How it was run: as §1

ETV2 = target: T7, ETV2 (Homo sapiens, UniProt O00321 1-342)
T7 sequence: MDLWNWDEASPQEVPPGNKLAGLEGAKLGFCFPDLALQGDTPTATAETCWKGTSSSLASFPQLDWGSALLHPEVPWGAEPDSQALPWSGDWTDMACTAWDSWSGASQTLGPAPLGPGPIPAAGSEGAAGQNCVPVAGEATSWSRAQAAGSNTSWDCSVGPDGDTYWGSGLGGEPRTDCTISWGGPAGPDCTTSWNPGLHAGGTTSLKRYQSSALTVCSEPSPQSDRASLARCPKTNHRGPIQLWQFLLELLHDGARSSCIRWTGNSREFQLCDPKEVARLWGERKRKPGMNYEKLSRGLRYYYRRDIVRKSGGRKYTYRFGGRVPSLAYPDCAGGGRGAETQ
How it was run: as §1

ELF3 = target: T8, ELF3 (Homo sapiens, UniProt P78545 1-371)
T8 sequence: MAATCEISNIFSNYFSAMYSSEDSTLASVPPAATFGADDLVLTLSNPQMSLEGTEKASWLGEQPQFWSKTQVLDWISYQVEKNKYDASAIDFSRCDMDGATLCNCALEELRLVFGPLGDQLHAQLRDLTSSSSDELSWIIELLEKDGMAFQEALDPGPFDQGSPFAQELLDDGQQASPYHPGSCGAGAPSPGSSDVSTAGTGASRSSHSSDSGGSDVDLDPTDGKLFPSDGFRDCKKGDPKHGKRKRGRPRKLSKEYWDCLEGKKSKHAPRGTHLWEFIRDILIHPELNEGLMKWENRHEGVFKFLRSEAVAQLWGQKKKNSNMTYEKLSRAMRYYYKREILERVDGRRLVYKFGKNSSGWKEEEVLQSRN
How it was run: as §1

ETV1 = ETV1 (Homo sapiens, UniProt P50549 1-477)
Chain of ETV1 (P50549 whole entry): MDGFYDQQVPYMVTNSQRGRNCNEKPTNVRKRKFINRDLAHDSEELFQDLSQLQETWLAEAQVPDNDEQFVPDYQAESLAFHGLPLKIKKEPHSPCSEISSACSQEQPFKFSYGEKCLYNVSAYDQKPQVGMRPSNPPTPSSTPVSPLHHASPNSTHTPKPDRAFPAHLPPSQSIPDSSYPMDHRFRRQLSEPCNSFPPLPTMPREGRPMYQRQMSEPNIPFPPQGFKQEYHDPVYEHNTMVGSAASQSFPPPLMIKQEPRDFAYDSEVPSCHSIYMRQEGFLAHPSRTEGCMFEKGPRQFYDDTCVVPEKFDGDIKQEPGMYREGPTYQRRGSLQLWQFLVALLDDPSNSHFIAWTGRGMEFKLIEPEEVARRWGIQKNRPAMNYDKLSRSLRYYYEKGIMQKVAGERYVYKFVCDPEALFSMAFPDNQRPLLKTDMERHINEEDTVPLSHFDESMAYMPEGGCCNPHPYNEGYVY
How it was run: as §1

ERF = target: T9, ERF (Homo sapiens, UniProt P50548 1-548)
T9 sequence: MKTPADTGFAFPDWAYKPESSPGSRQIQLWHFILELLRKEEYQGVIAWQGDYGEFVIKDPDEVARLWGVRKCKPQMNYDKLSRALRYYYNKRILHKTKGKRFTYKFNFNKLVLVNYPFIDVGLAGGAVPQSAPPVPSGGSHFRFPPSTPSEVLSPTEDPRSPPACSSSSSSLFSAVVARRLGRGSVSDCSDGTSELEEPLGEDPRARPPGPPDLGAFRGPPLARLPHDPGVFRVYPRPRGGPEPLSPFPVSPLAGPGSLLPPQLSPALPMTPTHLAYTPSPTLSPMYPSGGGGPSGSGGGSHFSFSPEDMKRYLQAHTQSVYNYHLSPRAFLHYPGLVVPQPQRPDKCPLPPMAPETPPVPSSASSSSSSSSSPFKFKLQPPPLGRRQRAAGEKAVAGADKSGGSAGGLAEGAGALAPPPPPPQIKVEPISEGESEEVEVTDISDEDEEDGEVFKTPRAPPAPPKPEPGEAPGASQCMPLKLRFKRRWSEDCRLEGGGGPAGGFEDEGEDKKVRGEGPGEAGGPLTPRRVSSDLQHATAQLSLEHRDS
How it was run: as §1

ETV3L = target: T10, ETV3L (Homo sapiens, UniProt Q6ZN32 1-361)
T10 sequence: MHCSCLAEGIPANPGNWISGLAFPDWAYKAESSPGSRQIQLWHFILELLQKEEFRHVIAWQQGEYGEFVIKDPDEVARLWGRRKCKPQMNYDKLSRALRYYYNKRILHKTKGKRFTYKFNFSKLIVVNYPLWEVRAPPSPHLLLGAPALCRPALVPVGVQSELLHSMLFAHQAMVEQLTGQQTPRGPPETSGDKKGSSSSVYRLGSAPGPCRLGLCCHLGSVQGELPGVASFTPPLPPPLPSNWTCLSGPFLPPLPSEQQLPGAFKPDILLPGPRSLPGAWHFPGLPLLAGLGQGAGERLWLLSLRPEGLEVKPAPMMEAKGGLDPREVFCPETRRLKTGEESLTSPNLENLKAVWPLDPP
How it was run: as §1

ETV3 = target: T11, ETV3 (Homo sapiens, UniProt P41162-2 1-143)
T11 sequence: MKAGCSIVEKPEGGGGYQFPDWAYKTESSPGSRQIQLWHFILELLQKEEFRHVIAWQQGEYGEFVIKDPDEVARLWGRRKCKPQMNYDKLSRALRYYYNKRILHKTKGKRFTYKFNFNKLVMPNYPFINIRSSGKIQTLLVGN
How it was run: as §1

ETV6 = ETV6 (Homo sapiens, UniProt P41212 1-452)
Chain of ETV6 (P41212 whole entry): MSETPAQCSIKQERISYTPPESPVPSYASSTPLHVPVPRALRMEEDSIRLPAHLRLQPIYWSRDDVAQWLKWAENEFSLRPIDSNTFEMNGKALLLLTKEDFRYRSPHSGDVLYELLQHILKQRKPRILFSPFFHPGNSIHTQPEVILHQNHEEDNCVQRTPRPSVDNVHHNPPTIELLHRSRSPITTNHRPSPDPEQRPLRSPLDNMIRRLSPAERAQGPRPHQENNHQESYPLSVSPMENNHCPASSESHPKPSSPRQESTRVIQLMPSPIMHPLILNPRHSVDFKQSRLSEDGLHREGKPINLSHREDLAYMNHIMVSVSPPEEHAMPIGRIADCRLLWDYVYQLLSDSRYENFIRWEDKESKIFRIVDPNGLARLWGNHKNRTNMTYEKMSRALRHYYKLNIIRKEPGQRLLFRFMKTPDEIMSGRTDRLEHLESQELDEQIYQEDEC
How it was run: as §1

ATAAGG was tested, and the binding signal (FLI1) was 1.07 fold enrichment (6-mer frequency, TF over GST control), the binding signal (ELK1) was 1.01 fold enrichment (6-mer frequency, TF over GST control) and the binding signal (GABPA) was 1.02 fold enrichment (6-mer frequency, TF over GST control). The binding signal (ERG) was 1.07 fold enrichment (6-mer frequency, TF over GST control), the binding signal (EHF) was 1.05 fold enrichment (6-mer frequency, TF over GST control) and the binding signal (SPI1) was 1.05 fold enrichment (6-mer frequency, TF over GST control). For the same sequence, the binding signal (SPIB) was 1.01 fold enrichment (6-mer frequency, TF over GST control), the binding signal (ELK3) was 1.19 fold enrichment (6-mer frequency, TF over GST control) and the binding signal (ETV5) was 1.04 fold enrichment (6-mer frequency, TF over GST control). The binding signal (ELF4) was 1.06 fold enrichment (6-mer frequency, TF over GST control), the binding signal (ETV2) was 1.02 fold enrichment (6-mer frequency, TF over GST control) and the binding signal (ELF3) was 1.1 fold enrichment (6-mer frequency, TF over GST control). For the same sequence, the binding signal (ETV1) was 1.03 fold enrichment (6-mer frequency, TF over GST control), the binding signal (ERF) was 1.05 fold enrichment (6-mer frequency, TF over GST control) and the binding signal (ETV3L) was 1.01 fold enrichment (6-mer frequency, TF over GST control). For the same sequence, the binding signal (ETV3) was 1.05 fold enrichment (6-mer frequency, TF over GST control) and the binding signal (ETV6) was 1.07 fold enrichment (6-mer frequency, TF over GST control).
